Measurements taken from PubChem BioAssay (NCI).
Compounds without any hit were thinned out: in the full panel of roughly 79,000, 15% have a hit. Values without a mark were called inactive. Active and inactive are the calls of the source. No stated cut-off is given here; in the data, active means growth inhibition above about 70%; inactive means the rest.

Tests used:
[1] = NCI Yeast Anticancer Drug Screen. Data for the rad50 strain (AID 155);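 further: 0% = growth of vehicle-only cultures of the same strain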; settings: S. cerevisiae rad50 strain growth inhibition; at 50.0 µM; stronger effect = higher value
Procedure, shortened: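 Compounds were tested on a yeast strain with an engineered DNA damage repair alteration; the reported value is growth inhibition normalised to vehicle treatment.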

[2] = NCI Yeast Anticancer Drug Screen. Data for the mec2-1 strain (AID 157); settings: S. cerevisiae mec2-1 strain, at 50.0 µM, stronger effect = higher value
Procedure, shortened: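 Mutant yeast (mec2-1) grown with compound; growth inhibition relative to vehicle control reported.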

[3] = NCI Yeast Anticancer Drug Screen. Data for the sgs1 mgt1 strain (AID 161);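 further: 0% = growth of cultures given vehicle only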; settings: S. cerevisiae sgs1 mgt1 strain, at 50.0 µM, stronger effect = higher value
Procedure, shortened: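 This yeast growth screen uses a strain with defined DNA-repair lesions; compound-treated growth is compared with vehicle-treated growth.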

[4] = NCI Yeast Anticancer Drug Screen. Data for the cln2 rad14 strain (AID 165);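 further: 0% = growth equal to vehicle treated cultures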; settings: S. cerevisiae cln2 rad14 strain, at 50.0 µM, stronger effect = higher value
Procedure, shortened: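 Readout is yeast growth inhibition versus vehicle-treated controls, using a strain with cln2 and rad14 alterations exposed to compound.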

[5] = NCI Yeast Anticancer Drug Screen. Data for the bub3 strain (AID 167); settings: S. cerevisiae bub3 mutant strain, at 50.0 µM, stronger effect = higher value
Procedure, shortened: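 Growth of a checkpoint-deficient yeast mutant is measured after compound exposure. Values represent inhibition relative to vehicle.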

[6] = NCI Yeast Anticancer Drug Screen. Data for the mlh1 rad18 strain (AID 175); settings: S. cerevisiae mlh1 rad18 strain growth inhibition; at 50.0 µM; stronger effect = higher value
Procedure, shortened: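 Genetically defined yeast (DNA repair-deficient) exposed to compounds; growth inhibition determined relative to vehicle.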

SMILES | growth inhibition [1] | growth inhibition [2] | growth inhibition [3] | growth inhibition [4] | growth inhibition [5] | growth inhibition [6]
C[C@H](CCC(=O)O[C@@H]1CC[C@@]2(C)C(CC[C@H]3[C@@H]4CC[C@H]([C@H](C)CCc5nc6ccccc6[nH]5)[C@@]4(C)CC[C@@H]32)C1)[C@H]1CC[C@H]2[C@@H]3CCC4C[C@H](O)CC[C@]4(C)[C@H]3CC[C@]12C (some centres not stated) | 5.8% | -2.55% | -16.4% | 11.3% | 6.2% | -6.05%
O=C(CSc1nc2ccccc2c2ccccc12)c1ccccc1 | 9.25% | -42.5% | -4.4% | -52% | -42.8% | 12.8%
OC1(c2ccccc2)c2ccccc2Oc2cc(Cl)ccc21 (configuration not stated) | 9.4% | -0.85% | 2.8% | 10.3% | 2.15% | 45.8%
CC(=O)Nc1cccc(/C=C/c2ccc([N+](=O)[O-])cc2)c1 | 52.8% | 42.6% | 53% | 32.5% | 46.4% | 89.2% (active)
Nc1cc(=O)n(C2CC(O)C(CO)O2)cn1 (configuration not stated) | 7.25% | 2.05% | 11.5% | 1.95% | -13.3% | 5.6%
CCC(=O)NC(C(=O)O)C(C)(C)S (configuration not stated) | -0.4% | -3.65% | 0.1% | 5.9% | 2.4% | -3.95%
CCC(C(=O)O)C(=O)O | -16.9% | -38.4% | -23.7% | 14.3% | -7.75% | 10.3%
CCCCCOC(=O)OC(C)CNC(=O)C(C)OC(=O)OCCCCC (configuration not stated) | -17.4% | -33.5% | -12.5% | -61.4% | -9.5% | -29.4%
COc1ccc2cc(C(C)C(O)c3cc(F)c(F)c(F)c3F)ccc2c1 (configuration not stated) | -21.1% | -30.3% | -10.7% | 0.15% | -1.25% | -20.5%
Cc1ccc(OC/C=C/c2ccc([N+](=O)[O-])cc2)cc1 | -1.45% | -9.3% | -7.4% | -58.8% | -4.55% | -19.2%
Nc1nc(CCl)nc(N2CCOCC2)n1 | 6.3% | 1.65% | 7.7% | 20.4% | 19.4% | -20.2%
COC(OC)(c1ccccc1)c1ccccc1 | -33% | -27.4% | -33% | -11.1% | -40.6% | -18.6%
CCC1(c2ccccc2)NC(=O)N(N)C1=O (configuration not stated) | 0.4% | 28.5% | -8.8% | 9.05% | -0.75% | 1.85%
CCC(CCc1ccc(OC)c(OC)c1)C(=O)O (configuration not stated) | 1.8% | 12.2% | 14.2% | -9.85% | 29.4% | 9.15%
Oc1ccc(N2CCOCC2)cc1 | 0.45% | 16.8% | 3.05% | -32% | 25.6% | 8.5%
CC(=O)NCCCCCC(=O)O | 38.9% | 2.45% | 11.9% | 10.7% | -2.65% | 20.7%
OC1CCOc2ccccc21 (configuration not stated) | -29.8% | 10.1% | -11.1% | 10.2% | -14.8% | -6.3%
CCCCOP(=O)(OCCCC)/C(C#N)=C/c1ccco1 | -67.7% | -65.6% | -50.1% | -42.1% | -29.8% | -79.4%
CCOC(=O)CC(CC(=O)OCC)(C(=O)OCC)C(=O)OCC | -2.2% | 4.45% | 8.55% | -57.2% | -17.3% | -1.95%
Brc1cccc(C2SCc3nc4ccccc4n32)c1 (configuration not stated) | 33% | 16.9% | 37.2% | 19.9% | 19.2% | 21.4%
NC(CCC(=O)NC1(C(=O)O)C2CC3CC(C2)CC1C3)C(=O)O (configuration not stated) | 6% | -0.1% | -5% | -18% | -4.4% | 4.85%

SMILES | growth inhibition [1] | growth inhibition [2] | growth inhibition [3] | growth inhibition [4] | growth inhibition [5] | growth inhibition [6]
Cc1nc(CC#N)n[nH]1 | 24.5% | 18% | 17.1% | 11.3% | 24.8% | 19.7%
CCCCOC(=O)C(=O)OCCCC | 13.7% | -2.9% | 3.75% | 14.8% | 21.1% | 17.2%
CCCCN1CCNC1=S | -0.85% | -13.2% | 4.25% | -10.6% | -28.4% | 9.35%
COc1cc(OC)nc(NS(=O)(=O)c2ccc(N)cc2)n1 | 6% | -3.8% | 20.9% | 19.6% | 10.3% | 6.65%
CC(=O)c1cccc(NC(=O)Oc2ccc(Cl)cc2Cc2ccccc2)c1 | 99.1% (active) | 50.2% | 64.1% | 99.5% (active) | 99.4% (active) | 99% (active)
Nc1nc(N)c2nc(-c3ccc([N+](=O)[O-])cc3)c(=O)[nH]c2n1 | -9.75% | -8.5% | -2.05% | -11.3% | 29.2% | 14.7%
CSCCC(O)C(=O)O (configuration not stated) | 21.8% | -7.4% | 19.5% | 28.2% | -2.55% | 17%
Oc1ccc(-c2nnc(-c3ccc(O)cc3)nn2)cc1 | 10.8% | 17.4% | 21.1% | 17.4% | 23.2% | 10.9%
CCC(O)(C#CCl)CC | 11.6% | -10.9% | 10% | 10.2% | -29.1% | 11.1%
CCOC(=O)c1ccc2c(c1)Cc1c-2cc(Br)c(N)c1Br | 78.5% (active) | 3.1% | 45% | 9.15% | 18.4% | 47%
COC(=O)CCCCCCC/C=N/Nc1ccc([N+](=O)[O-])cc1[N+](=O)[O-] | 6.9% | 22% | 4.7% | 8.85% | 7.3% | 17.4%
O=CN(CCO)CCO | -1.6% | 1.25% | -3.5% | 11.1% | 7.35% | -4.2%
O=[N+]([O-])c1ccc(OCCCCCBr)c(Cl)c1 | -1.95% | 47.1% | 70.3% (active) | -26.7% | 66.2% | 54.7%
O=c1/c(=C2\Cc3cccc4cccc2c34)c2cccc3cccc1c32 | -9.7% | -10.8% | 10.1% | -1.45% | 18.7% | -15.2%
c1ccc2c(c1)[nH]c1ccccc12 | -30.9% | -15.9% | 1.65% | -3.05% | -5.5% | 7.05%
O=C1OC(c2ccc(Cl)cc2)=C/C1=C/c1ccccn1 | -1.4% | 10% | 5.2% | -34% | 4.55% | 11.3%
O=C1N(c2ccccc2)C2(O)C(=O)c3ccccc3C2(O)N1c1ccccc1 (configuration not stated) | -10% | -2.15% | 15.6% | 16.5% | 3.1% | -4.5%
CCOC(=O)C1CNCCC1=O (configuration not stated) | -5.25% | -20.9% | -4.15% | -1.4% | -11.2% | -8.95%
O=C(c1ccc(OC(=O)c2ccccc2O)cc1)c1ccc(OC(=O)c2ccccc2O)cc1 | 27.6% | 6.75% | 29.3% | -100% | 8.3% | 15.9%
CCO/C=C\C(OCC)OCC | 3.55% | -8.95% | 3.1% | -15.2% | 18.2% | -0.6%
CCCNC(=S)/N=C/c1c(O)cc(C)oc1=O | -51.6% | -65.6% | -24.2% | -0.3% | -18.5% | -42.2%
